Assay results taken from PubChem BioAssay (Tox21).
Records with an inconclusive call do not appear. Calls of active or inactive are those of the source. Unless noted, the call rests on the fitted dose curve.

Legend:
[1] = qHTS assay to identify small molecule antagonists of the estrogen receptor beta (ER-beta) signaling pathway - cell viability counter screen (AID 1259382; active means well fitted curve in the direction sought with a large enough effect in the repeat runs; an effect the other way counts as inactive or inconclusive;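 further: HEK293T cells carrying ER-beta-UAS-bla reporter stimulated with estradiol; series mostly up to about 92 µM; nearly all actives have a fitted effect of over 55% in size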)
Method in brief: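 Tox21 10K library tested in qHTS format on ER-beta-bla HEK293T cells stimulated with 1nM E2; 16 hr treatment at 37C. Same-well CellTiter-Glo luminescence served as the cell viability measure.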

[2] = biological target: Estrogen receptor (Homo sapiens) (UniProt P03372); assay: qHTS assay to identify small molecule agonists of the estrogen receptor alpha (ER-alpha) signaling pathway in the presence of an antagonist (AID 1259383); further: top concentration of the series differs between compounds; nearly all actives have a fitted effect of over 15% in size
Method in brief: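 In VM7Luc4E2 cells, 4,000 per well, compounds at 15 concentrations were co-incubated 22hr at 37C with 10.0nM final ICI-182,780. Luminescence from the stably transfected 4×ERE-luciferase reporter was recorded 30min after ONE-Glo addition.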

[3] = qHTS assay to identify small molecule agonists or antagonists of the thyroid stimulating hormone receptor (TSHR) signaling pathway - wild type cell line counter screen (AID 1259384)
Method in brief: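 Counter screen in untransfected Hek293: compounds (15-point titration, triplicate) plus phosphodiesterase inhibitor Ro20-1724 added after 18 h plating; 30 min RT. Intracellular cAMP via competitive d2/cryptate immunoassay, 1 h incubation.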

[4] = biological target: Thyrotropin receptor (Homo sapiens) (UniProt P16473); assay: qHTS assay to identify small molecule antagonists of the thyroid stimulating hormone receptor (TSHR) signaling pathway (AID 1259385); further: nearly all actives have a fitted effect of over 20% in size
Method in brief: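 Antagonist mode: compound-treated TSHR-expressing HEK293 cells were stimulated with 1.5 ng/mL TSH (final) in presence of Ro20-1724 for 30 min at RT. HTRF cAMP detection after 1 h; each compound tested at 15 concentrations, triplicate.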

[5] = qHTS assay to identify small molecule agonists of the estrogen receptor alpha (ER-alpha) signaling pathway in the presence of an antagonist - cell viability counter screen (AID 1259386; active means well fitted curve in the direction sought with a large enough effect in the repeat runs; an effect the other way counts as inactive or inconclusive;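 further: series mostly up to about 92 µM; cells exposed to compounds for 22 h at 37 °C before the viability read; nearly all actives have a fitted effect of over 30% in size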)
Method in brief: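 Fluorescent CellTiter-Fluor viability signal from VM7Luc4E2 cells, with the reagent added during the final hour of a 22hr compound exposure at 37C in the presence of 10.0nM ICI-182,780.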

[6] = biological target: Progesterone receptor (Homo sapiens) (UniProt P06401); assay: qHTS assay to identify small molecule agonists of the progesterone receptor (PR) signaling pathway (AID 1346784); further: nearly all actives have a fitted effect of over 30% in size; further: potency means the concentration at half of the fitted maximal effect
Method in brief: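 Agonist qHTS: compounds pinned onto 3,000 PR-UAS-bla HEK 293T cells per well in charcoal-stripped serum medium, 16hr at 37C, then beta-lactamase activity measured by LiveBLAzer FRET fluorescence after 2 hours at room temperature.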

[7] = biological target: Progesterone receptor (Homo sapiens) (UniProt P06401); assay: qHTS assay to identify small molecule antagonists of the progesterone receptor (PR) signaling pathway (AID 1346795; active means well fitted inhibition curve with a large enough effect in the signal ratio in the repeat runs, not every such curve was filed as active; the % refers to the signal ratio)
Method in brief: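 Antagonist mode with agonist R5020 at 1 nM final and 16 hr incubation at 37C. Reporter was beta-lactamase driven by UAS in HEK293T (PR-UAS-bla), 2% charcoal-stripped serum; signal from LiveBLAzer FRET substrate, 2 hr at room temperature.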

[8] = qHTS assay to identify small molecule agonists of the progesterone receptor (PR) signaling pathway - cell viability counter screen (AID 1346799); further: nearly all actives have a fitted effect of over 45% in size
Method in brief: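 Cytotoxicity measured by CellTiter-Glo luminescence (30 min, RT) in the same wells as the PR beta-lactamase agonist read. Those HEK293T cells had 16 h compound treatment at 37 C in 2% charcoal-stripped FBS medium.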

[9] = qHTS assay to identify small molecule antagonists of the progesterone receptor (PR) signaling pathway - cell viability counter screen (AID 1346798; active means well fitted curve in the direction sought with a large enough effect in the repeat runs; an effect the other way counts as inactive or inconclusive; further: series mostly up to about 92 µM; nearly all actives have a fitted effect of over 50% in size)
Method in brief: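 Cytotoxicity read as CellTiter-Glo luminescence (30 min, room temperature) in the same wells as the beta-lactamase readout. HEK293T PR-UAS-bla cells in charcoal-stripped 2% FBS received compound and R5020, then 16 h at 37C, 5% CO2.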

[10] = biological target: Androgen receptor (Homo sapiens) (UniProt P10275); assay: qHTS assay to identify small molecule agonists of the androgen receptor (AR) signaling pathway in the presence of an antagonist (AID 1259381); further: nearly all actives have a fitted effect of over 15% in size
Method in brief: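 Here, 15-concentration compound series were pin-transferred onto MDA-kb2 MMTV-luciferase cells already dosed with nilutamide (3.0uM final). After 16hr at 37C, ONE-Glo was added and luminescence read 30min later at room temperature.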

Measured: Potency

Progesterone receptor (Homo sapiens), sequence (P06401 whole entry, looked up): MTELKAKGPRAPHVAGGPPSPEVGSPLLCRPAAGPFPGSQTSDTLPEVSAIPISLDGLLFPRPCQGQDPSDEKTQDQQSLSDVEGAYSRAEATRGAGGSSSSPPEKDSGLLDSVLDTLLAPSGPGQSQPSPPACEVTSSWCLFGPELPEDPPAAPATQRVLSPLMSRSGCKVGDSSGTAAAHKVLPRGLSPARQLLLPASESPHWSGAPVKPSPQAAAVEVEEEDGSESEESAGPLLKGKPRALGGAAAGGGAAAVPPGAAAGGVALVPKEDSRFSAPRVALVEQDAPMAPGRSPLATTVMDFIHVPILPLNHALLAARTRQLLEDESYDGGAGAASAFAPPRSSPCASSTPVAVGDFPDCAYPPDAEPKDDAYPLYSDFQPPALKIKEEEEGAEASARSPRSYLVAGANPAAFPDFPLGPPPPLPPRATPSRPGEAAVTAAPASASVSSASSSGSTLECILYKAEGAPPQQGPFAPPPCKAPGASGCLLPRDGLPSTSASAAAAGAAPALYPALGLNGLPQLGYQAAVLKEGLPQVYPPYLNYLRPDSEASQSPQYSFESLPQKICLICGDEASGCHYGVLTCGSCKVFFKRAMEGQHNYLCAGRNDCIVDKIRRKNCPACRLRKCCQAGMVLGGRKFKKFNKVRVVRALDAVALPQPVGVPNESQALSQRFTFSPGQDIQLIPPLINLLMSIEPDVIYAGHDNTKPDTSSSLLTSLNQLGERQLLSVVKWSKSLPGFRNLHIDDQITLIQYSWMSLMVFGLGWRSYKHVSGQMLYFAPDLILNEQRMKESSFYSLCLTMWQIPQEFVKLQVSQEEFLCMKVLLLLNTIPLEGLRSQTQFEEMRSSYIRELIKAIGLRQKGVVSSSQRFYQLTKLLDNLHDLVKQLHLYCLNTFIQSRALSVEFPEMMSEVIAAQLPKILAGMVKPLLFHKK
Estrogen receptor (Homo sapiens), sequence (P03372 whole entry, looked up): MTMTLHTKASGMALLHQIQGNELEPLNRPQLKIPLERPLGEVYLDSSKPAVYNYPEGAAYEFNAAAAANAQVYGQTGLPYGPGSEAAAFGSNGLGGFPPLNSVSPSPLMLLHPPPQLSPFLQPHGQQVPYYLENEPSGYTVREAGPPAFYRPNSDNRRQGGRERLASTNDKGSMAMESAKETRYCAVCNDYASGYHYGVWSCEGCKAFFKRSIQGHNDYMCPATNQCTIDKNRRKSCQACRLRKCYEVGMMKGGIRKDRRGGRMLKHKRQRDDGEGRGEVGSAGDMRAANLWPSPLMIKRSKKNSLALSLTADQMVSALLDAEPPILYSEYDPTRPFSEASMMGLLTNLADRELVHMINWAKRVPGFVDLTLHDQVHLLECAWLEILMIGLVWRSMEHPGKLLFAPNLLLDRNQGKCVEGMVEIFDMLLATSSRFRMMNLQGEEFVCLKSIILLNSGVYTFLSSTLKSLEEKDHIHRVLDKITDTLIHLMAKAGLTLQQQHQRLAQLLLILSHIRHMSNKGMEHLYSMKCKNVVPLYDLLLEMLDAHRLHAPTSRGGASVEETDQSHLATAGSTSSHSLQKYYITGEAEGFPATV
Thyrotropin receptor (Homo sapiens), sequence (P16473 whole entry, looked up): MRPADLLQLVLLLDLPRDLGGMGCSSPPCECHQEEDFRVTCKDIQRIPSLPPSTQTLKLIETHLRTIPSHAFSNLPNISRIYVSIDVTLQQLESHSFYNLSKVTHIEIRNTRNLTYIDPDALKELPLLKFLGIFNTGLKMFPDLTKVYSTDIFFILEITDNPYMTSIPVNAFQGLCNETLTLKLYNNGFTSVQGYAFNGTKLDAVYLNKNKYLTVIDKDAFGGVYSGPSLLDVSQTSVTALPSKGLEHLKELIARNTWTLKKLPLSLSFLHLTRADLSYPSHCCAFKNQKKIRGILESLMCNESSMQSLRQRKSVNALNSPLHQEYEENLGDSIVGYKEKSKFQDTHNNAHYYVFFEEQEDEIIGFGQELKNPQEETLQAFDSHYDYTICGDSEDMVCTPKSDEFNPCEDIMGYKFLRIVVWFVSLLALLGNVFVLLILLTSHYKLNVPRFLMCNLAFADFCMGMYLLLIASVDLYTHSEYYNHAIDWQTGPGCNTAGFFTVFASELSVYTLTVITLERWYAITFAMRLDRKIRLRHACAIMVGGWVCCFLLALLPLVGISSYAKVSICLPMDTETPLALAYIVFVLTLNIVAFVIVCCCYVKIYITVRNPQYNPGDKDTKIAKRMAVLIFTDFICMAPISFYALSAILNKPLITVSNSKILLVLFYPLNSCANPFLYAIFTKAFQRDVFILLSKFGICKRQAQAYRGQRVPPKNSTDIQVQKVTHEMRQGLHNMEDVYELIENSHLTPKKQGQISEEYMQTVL
Androgen receptor (Homo sapiens), sequence (P10275 whole entry, looked up): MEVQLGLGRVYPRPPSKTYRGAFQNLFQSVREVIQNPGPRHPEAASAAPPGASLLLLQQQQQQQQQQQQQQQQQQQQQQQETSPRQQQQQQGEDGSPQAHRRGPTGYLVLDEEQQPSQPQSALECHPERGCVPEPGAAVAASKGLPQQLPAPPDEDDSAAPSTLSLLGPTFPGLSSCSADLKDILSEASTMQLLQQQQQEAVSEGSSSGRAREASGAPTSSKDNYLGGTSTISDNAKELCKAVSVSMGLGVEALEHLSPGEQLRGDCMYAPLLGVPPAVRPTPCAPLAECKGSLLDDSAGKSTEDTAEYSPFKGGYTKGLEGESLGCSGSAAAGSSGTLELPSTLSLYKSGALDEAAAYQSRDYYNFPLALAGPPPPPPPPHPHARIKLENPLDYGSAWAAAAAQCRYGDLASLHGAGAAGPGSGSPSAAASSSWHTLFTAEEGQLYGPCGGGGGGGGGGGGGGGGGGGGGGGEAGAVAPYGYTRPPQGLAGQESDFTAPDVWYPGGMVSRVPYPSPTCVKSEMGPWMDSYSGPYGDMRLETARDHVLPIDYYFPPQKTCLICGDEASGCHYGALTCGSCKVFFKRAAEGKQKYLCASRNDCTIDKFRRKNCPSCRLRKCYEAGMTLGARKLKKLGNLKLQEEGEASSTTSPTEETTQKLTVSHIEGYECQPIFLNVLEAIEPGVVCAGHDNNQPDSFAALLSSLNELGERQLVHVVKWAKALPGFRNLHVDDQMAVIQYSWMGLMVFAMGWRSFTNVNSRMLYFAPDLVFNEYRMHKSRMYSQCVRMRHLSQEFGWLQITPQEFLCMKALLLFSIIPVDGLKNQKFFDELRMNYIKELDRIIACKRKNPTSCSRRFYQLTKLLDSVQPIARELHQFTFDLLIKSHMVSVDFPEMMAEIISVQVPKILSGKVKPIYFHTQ

CCN1CN(CC)CN(CC)C1
not listed: [9] | [10]
inactive: all other assays above

COc1ccc(NS(=O)(=O)c2ccc(N)cc2)nn1
not listed: [10]
inactive: all other assays above

COC(/C=C(\C)CCC=C(C)C)OC
not listed: [6] | [8] | [10]
inactive: all other assays above

CC(C)C(=O)c1ccccc1
not listed: [6] | [10]
inactive: all other assays above

CCCCCCCCOC(C)=O
not listed: [8] | [10]
inactive: all other assays above

OCCCCCCCl
not listed: [10]
inactive: all other assays above

Nc1ccc(S(=O)(=O)NC(=O)c2ccccc2)cc1
not listed: [10]
inactive: all other assays above

O=c1[nH]c(=O)c2ccccc2o1
not listed: [1] | [2]
inactive: all other assays above

O=S(=O)(O)CCO
not listed: [6] | [10]
inactive: all other assays above

CC(=O)c1ccc2c(c1)CCCC2
not listed: [6] | [10]
inactive: all other assays above

CC(C)CCCC(C)CC=O (centres undefined)
not listed: [9] | [10]
inactive: all other assays above

CCCCC(=O)N(C)C
not listed: [7] | [9] | [10]
inactive: all other assays above

CCCCOC(=O)C(C)OC(=O)CCC (centres undefined)
not listed: [10]
inactive: all other assays above

Nc1ccc(C(=O)OCC(O)CO)cc1 (centres undefined)
not listed: [8] | [10]
inactive: all other assays above

CC(=O)OC(C)c1ccccc1 (centres undefined)
not listed: [10]
inactive: all other assays above

CCN(CCC#N)c1ccccc1
not listed: [7] | [9] | [10]
inactive: all other assays above

CCCCCC1Nc2cc(C(F)(F)F)c(S(N)(=O)=O)cc2S(=O)(=O)N1 (centres undefined)
not listed: [8] | [10]
inactive: all other assays above

COC(=O)CCC(=O)O
not listed: [10]
inactive: all other assays above

C=CCOc1c(Br)cc(C(C)(C)c2cc(Br)c(OCC=C)c(Br)c2)cc1Br
not listed: [8] | [9] | [10]
inactive: all other assays above

C=C[Si](C)(C)O[Si](C)(C)C=C
not listed: [8] | [10]
inactive: all other assays above

C=CC(C)(O)CC/C=C(\C)CC (centres undefined)
not listed: [10]
inactive: all other assays above

Cn1c(=O)c2c(ncn2CC2OCCO2)n(C)c1=O
inactive: [10] | [5] | [6] | [7] | [9] | [8]

CCOC(=O)CCCCCCCCC(=O)OCC
not listed: [9] | [10]
inactive: all other assays above

CC(C)CCC(=O)CCC(C)C
not listed: [9] | [10]
inactive: all other assays above

CCCCCCCC/C=C\CCCCCCCC(=O)OC[C@@H](O)[C@H]1OC[C@H](O)[C@H]1O
not listed: [6] | [10]
inactive: all other assays above

CC(Cl)COP(=O)(OCC(C)Cl)OCC(C)Cl (centres undefined)
not listed: [7] | [10]
inactive: all other assays above

NCCc1ccn[nH]1
not listed: [3] | [6] | [10]
inactive: all other assays above

CCOC(=O)C(C)(C)C
active: [6] 12.3 µM
not listed: [4] | [10]
inactive: all other assays above
